Source: PubChem BioAssay (EPA / NIEHS)
“And” between values parts separate entries of the source, which are not always exact repeats. Identical values can stand only once. Results filed as inconclusive are left out. More than one record can exist for a structure, and the calls need not agree. The source made the active and inactive calls. The calls were made as follows, unless noted: active = hit-call score of the fitted dose curve at least 0.9, where 1 is the maximum; inactive = score below 0.9.

Key:
[1] = ATG_NFI_CIS: Attagene CIS-FACTORIAL HepG2 Assay for human Nuclear Factor I (NFI) (AID 2282989); settings: HepG2 cis-regulatory reporter, NFI response element transcription; actives raise or lower the signal
Outline: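 HepG2 cells transiently transfected with cis-element-driven multiplexed reporter transcription units, dosed for 24 h. Reporter mRNA quantified by RT-PCR, fluorescent labelling, HpaI digestion and capillary electrophoresis; bidirectional fit versus DMSO baseline.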

[2] = target: Myc proto-oncogene protein (Homo sapiens) (UniProt P01106); experiment: ATG_Myc_CIS: Attagene CIS-FACTORIAL HepG2 Assay for human Myelocytomatosis (Myc) Proto-Oncogene Transcription Factor (AID 2282990); settings: HepG2, Attagene cis-reporter transcription factor activity; actives raise or lower the signal
Chain of Myc proto-oncogene protein (Homo sapiens) (P01106 whole entry, looked up): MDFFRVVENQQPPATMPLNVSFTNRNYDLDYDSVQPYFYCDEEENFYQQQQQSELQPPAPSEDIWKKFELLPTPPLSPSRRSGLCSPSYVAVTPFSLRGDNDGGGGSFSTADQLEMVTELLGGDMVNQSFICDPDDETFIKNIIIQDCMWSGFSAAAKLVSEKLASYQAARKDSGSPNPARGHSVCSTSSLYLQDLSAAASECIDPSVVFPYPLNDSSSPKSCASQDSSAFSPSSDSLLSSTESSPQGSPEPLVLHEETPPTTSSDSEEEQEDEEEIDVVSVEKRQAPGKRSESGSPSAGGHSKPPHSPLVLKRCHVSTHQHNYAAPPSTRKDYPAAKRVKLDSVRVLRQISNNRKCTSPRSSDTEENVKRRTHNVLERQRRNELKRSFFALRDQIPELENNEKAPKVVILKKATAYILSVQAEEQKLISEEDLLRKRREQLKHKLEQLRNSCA
Outline: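 Cells of the HepG2 human liver line bear multiple cis-driven reporter transcription units. Reporter mRNA after 24 h exposure is reverse-transcribed, amplified, labelled and resolved by capillary electrophoresis, with gain- or loss-of-signal fitting relative to DMSO.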

[3] = ATG_NRF2_ARE_CIS: Attagene CIS-FACTORIAL HepG2 Assay for human Nuclear Factor Erythroid 2 Related Factor 2 (NFR2) response to Antioxidant Response Elements (ARE) (AID 2282992); settings: HepG2 Attagene ARE/NRF2 reporter, transcription factor activity; actives raise or lower the signal
Outline: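 Cis-factorial assay: transfected HepG2 reporter library, 24 h dosing, mRNA readout via RT-PCR/CE; DMSO-referenced bidirectional analysis.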

[4] = ATG_Oct_MLP_CIS: Attagene CIS-FACTORIAL HepG2 Assay for human Octamer-Binding Transcription Factor (Oct) (AID 2282993); settings: HepG2 Attagene cis-factorial Oct reporter, mRNA; actives raise or lower the signal
Outline: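 HepG2 cells transiently transfected with cis-promoter-driven multiplexed reporter transcription units, dosed for 24 h. Reporter mRNA quantified by RT-PCR, fluorescent labelling, HpaI digestion and capillary electrophoresis; bidirectional fits versus DMSO baseline.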

[5] = target: human Peroxisome Proliferator-activated Receptor alpha (PPARa), PPARA (gene 5465) (UniProt Q07869); experiment: ATG_PPARa_TRANS: Attagene TRANS-FACTORIAL HepG2 Assay for human Peroxisome Proliferator-activated Receptor alpha (PPARa) (AID 2283001; active = hit-call score of the fitted dose curve at least 0.9, where 1 is the maximum;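 as to AC50: potency for gain of reporter signal over DMSO so agonist or activator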)
Chain of human Peroxisome Proliferator-activated Receptor alpha (PPARa), PPARA (gene 5465) (Q07869 whole entry, looked up, the tested form may be a part): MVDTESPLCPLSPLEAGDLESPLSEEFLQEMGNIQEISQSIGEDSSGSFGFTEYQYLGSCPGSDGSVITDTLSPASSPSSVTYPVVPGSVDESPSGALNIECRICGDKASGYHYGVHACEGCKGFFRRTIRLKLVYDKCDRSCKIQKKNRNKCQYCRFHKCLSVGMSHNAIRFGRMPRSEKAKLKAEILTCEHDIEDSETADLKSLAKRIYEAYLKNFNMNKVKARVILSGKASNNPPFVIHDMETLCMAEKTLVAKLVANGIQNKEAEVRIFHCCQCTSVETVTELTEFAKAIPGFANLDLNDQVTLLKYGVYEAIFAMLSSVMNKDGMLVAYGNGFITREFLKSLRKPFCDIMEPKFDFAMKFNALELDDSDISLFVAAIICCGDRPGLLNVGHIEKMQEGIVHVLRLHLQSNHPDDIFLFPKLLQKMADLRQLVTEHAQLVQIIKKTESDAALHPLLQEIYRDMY
Outline: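 Read-out is fluorescence of reporter cDNA fragments resolved by capillary electrophoresis after RT-PCR. Human HepG2 liver cells carried transfected PPARa-Gal4 chimera and GAL4-UAS reporter units, treated 24 h; activity scored as increase over DMSO.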

[6] = target: human Peroxisome Proliferator-activated Receptor delta (PPARd), PPARD (gene 5467) (UniProt Q03181); experiment: ATG_PPARd_TRANS: Attagene TRANS-FACTORIAL HepG2 Assay for human Peroxisome Proliferator-activated Receptor delta (PPARd) (AID 2283002; active = hit-call score of the fitted dose curve at least 0.9, where 1 is the maximum)
Chain of human Peroxisome Proliferator-activated Receptor delta (PPARd), PPARD (gene 5467) (Q03181 whole entry, looked up): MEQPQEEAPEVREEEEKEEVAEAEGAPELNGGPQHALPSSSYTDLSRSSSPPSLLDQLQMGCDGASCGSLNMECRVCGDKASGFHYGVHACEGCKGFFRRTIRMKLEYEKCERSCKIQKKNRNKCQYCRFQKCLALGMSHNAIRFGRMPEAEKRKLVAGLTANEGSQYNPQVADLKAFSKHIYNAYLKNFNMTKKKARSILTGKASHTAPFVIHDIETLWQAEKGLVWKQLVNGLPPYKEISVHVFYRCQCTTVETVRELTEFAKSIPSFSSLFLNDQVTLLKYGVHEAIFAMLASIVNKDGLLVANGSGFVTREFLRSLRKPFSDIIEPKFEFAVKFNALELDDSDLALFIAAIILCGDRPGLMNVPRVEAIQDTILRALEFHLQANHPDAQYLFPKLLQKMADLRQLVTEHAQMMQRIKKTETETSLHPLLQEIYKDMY
Outline: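 Cell-based TRANS reporter: HepG2, transient MRTU transfection, 24 h exposure. Readout = reporter mRNA (RT-PCR/CE, 6-FAM). Gain-of-signal fit vs DMSO control.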

[7] = target: human Retinoic Acid Receptor beta (RARb), RARB (gene 5915) (UniProt P10826); experiment: ATG_RARb_TRANS: Attagene TRANS-FACTORIAL HepG2 Assay for human Retinoic Acid Receptor beta (AID 2283004; active = hit-call score of the fitted dose curve at least 0.9, where 1 is the maximum)
Chain of human Retinoic Acid Receptor beta (RARb), RARB (gene 5915) (P10826 whole entry, looked up, the tested form may be a part): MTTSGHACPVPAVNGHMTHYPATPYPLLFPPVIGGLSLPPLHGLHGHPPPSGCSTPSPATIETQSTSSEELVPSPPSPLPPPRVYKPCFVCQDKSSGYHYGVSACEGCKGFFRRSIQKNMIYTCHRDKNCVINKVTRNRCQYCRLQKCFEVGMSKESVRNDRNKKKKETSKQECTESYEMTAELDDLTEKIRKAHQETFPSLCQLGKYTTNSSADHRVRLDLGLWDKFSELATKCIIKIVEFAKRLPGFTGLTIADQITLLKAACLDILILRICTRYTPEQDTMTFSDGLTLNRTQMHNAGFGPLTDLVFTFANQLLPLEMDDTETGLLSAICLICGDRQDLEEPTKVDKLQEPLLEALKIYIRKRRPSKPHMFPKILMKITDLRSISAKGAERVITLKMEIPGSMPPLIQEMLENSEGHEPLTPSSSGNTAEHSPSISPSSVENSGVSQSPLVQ
Outline: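 Fluorescent capillary-electrophoresis detection of GAL4-UAS reporter mRNA defines the endpoint, with induction over DMSO-treated wells scored as activity. Transiently transfected human hepatoma HepG2 cells expressing exogenous NR–Gal4 proteins are exposed to test chemicals for 24 h.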

[8] = target: Nuclear receptor subfamily 1 group I member 2 (Homo sapiens) (UniProt O75469); experiment: ATG_PXR_TRANS: Attagene TRANS-FACTORIAL HepG2 Assay for human Pregnane X Receptor (PXR) (AID 2283008; active = hit-call score of the fitted dose curve at least 0.9, where 1 is the maximum)
Chain of Nuclear receptor subfamily 1 group I member 2 (Homo sapiens) (O75469 whole entry, looked up, the tested form may be a part): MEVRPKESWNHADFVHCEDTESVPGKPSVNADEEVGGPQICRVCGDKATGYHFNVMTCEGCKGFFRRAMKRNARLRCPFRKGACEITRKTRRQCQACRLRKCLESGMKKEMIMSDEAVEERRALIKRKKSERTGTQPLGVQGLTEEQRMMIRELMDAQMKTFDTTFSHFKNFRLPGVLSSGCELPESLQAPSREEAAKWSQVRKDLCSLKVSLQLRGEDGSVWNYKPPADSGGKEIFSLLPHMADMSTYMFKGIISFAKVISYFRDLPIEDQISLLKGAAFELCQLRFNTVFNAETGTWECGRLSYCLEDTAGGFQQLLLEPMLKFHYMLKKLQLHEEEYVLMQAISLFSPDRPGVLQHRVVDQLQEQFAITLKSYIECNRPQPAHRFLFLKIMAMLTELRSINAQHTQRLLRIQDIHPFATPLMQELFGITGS
Outline: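 Fluorescence intensity of FAM-labelled, HpaI-digested reporter amplicons, separated by capillary electrophoresis, quantifies induction. HepG2 cells with PXR-Gal4 trans-reporter system were exposed 24 h; DMSO defines baseline.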

[9] = target: human RAR-related Orphan Receptor beta (RORb), RORB (gene 6096) (UniProt Q92753); experiment: ATG_RORb_TRANS: Attagene TRANS-FACTORIAL HepG2 Assay for human RAR-related Orphan Receptor beta (RORb) (AID 2283010; active = hit-call score of the fitted dose curve at least 0.9, where 1 is the maximum)
Chain of human RAR-related Orphan Receptor beta (RORb), RORB (gene 6096) (Q92753 whole entry, looked up, the tested form may be a part): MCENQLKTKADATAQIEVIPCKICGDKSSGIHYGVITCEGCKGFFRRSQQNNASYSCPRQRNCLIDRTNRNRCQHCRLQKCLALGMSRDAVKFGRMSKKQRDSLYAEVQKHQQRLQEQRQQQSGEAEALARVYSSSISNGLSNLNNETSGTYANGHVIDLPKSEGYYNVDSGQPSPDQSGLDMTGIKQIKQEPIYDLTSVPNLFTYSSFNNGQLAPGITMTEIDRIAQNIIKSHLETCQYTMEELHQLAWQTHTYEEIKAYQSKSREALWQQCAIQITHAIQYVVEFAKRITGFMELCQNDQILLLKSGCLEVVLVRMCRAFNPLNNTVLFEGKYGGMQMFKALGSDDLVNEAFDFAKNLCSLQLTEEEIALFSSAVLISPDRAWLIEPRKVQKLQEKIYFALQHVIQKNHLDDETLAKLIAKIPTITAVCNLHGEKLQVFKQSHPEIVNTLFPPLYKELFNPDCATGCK
Outline: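 HepG2 cells transiently transfected with GAL4-UAS reporter units expressing chimeric NR-Gal4 protein; reporter mRNA measured 24 h after dosing by RT-PCR, 6-FAM labelling and capillary electrophoresis. Gain-of-signal fitted relative to DMSO baseline.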

[10] = BSK_3C_TissueFactor: BioMAP Diversity Plus: 3C Assay for Tissue Factor Biomarker Activity (AID 2282997); settings: BioMAP 3C HUVEC, tissue factor biomarker readout; actives raise or lower the signal
Outline: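 Endothelial monolayers (human umbilical vein, primary) are dosed, incubated 24 h, and assayed for Tissue Factor by ELISA; DMSO serves as negative control for bidirectional fitting.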

[11] = BSK_3C_uPAR: BioMAP Diversity Plus: 3C Assay for Urokinase-type plasminogen activator receptor (uPAR) Biomarker Activity (AID 2282998); settings: BioMAP 3C HUVEC, uPAR biomarker ELISA; actives raise or lower the signal
Outline: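 Human umbilical vein endothelial primary cells were exposed to test chemical for 24 h. Cell-surface uPAR was then quantified by ELISA, and responses were fitted bidirectionally against DMSO as negative control and baseline.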

[12] = BSK_3C_VCAM1: BioMAP Diversity Plus: 3C Assay for Vascular cell adhesion molecule 1 (VCAM1) Biomarker Activity (AID 2282999); settings: BioMAP 3C HUVEC, VCAM1 ELISA, cytokine-stimulated; actives raise or lower the signal
Outline: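 Endothelial cells from human umbilical vein are treated with test chemical. At 24 h, VCAM-1 is measured by ELISA, and responses in either direction are fitted relative to DMSO.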

[13] = BSK_4H_Eotaxin3: BioMAP Diversity Plus: 4H Assay for Eotaxin 3 Biomarker Activity (AID 2283000); settings: primary human endothelial cells (HUVEC); actives raise or lower the signal;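 also: CCL26 protein level quantified by ELISA in parallel with SRB cytotoxicity check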
Outline: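 ELISA quantitation of CCL26 (Eotaxin-3) protein from chemically dosed human vascular endothelial cells at 24 h; increases and decreases both scored relative to DMSO-treated baseline.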

[14] = read-out: Intercellular Adhesion Molecule 1 (ICAM1), ICAM1 (gene 3383); experiment: BSK_3C_ICAM1: BioMAP Diversity Plus: 3C Assay for Intercellular Adhesion Molecule 1 (ICAM1) Biomarker Activity (AID 2283003); settings: primary human endothelial cells (HUVEC); actives raise or lower the signal
Outline: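 HUVEC primary cells stimulated under 3C conditions; ICAM1 measured by ELISA 24 h after compound dosing. Curves fitted bidirectionally against the DMSO baseline. Overt cytotoxicity checked by SRB staining of parallel cultures.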

[15] = BSK_3C_Proliferation: Cell Proliferation Assessment in the BioMAP Diversity Plus: 3C Assay (AID 2283006); settings: primary human endothelial cells (HUVEC);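 as to AC50: potency may reflect either rise or fall in cell number versus DMSO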
Outline: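 Subconfluent HUVEC (3C system) cultured with chemical; relative cell number read at 48 h by sulforhodamine B total-protein staining (0.1% SRB after 10% TCA fixation, 560 nm). Bidirectional fit relative to DMSO.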

[16] = target: human Retinoic Acid Receptor gamma (RARg), RARG (gene 5916) (UniProt P13631); experiment: ATG_RARg_TRANS: Attagene TRANS-FACTORIAL HepG2 Assay for human Retinoic Acid Receptor gamma (RARg) (AID 2283009; active = hit-call score of the fitted dose curve at least 0.9, where 1 is the maximum)
Chain of human Retinoic Acid Receptor gamma (RARg), RARG (gene 5916) (P13631 whole entry, looked up, the tested form may be a part): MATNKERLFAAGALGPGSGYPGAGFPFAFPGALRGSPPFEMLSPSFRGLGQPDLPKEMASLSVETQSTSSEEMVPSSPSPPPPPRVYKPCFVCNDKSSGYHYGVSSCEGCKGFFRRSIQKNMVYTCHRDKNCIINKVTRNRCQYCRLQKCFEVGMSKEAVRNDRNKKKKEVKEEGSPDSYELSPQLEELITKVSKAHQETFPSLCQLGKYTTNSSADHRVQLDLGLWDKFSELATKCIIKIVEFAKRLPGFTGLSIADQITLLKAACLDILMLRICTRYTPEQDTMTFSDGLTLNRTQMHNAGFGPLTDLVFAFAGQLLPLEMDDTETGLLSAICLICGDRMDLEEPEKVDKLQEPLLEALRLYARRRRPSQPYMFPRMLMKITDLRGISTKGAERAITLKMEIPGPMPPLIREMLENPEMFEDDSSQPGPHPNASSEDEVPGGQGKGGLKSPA
Outline: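 HepG2 transiently transfected with GAL4-UAS reporter units and chimeric NR-Gal4 constructs; 24 h compound exposure. Reporter mRNA quantified by RT-PCR, FAM labeling, HpaI digestion and capillary electrophoresis; gain-of-signal versus DMSO.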

[17] = target: Cellular tumor antigen p53 (Homo sapiens) (UniProt P04637); experiment: ATG_p53_CIS: Attagene CIS-FACTORIAL HepG2 Assay for human p53 Transcription Factor (AID 2282994); settings: HepG2 p53 cis-element reporter, Attagene mRNA; actives raise or lower the signal
Chain of Cellular tumor antigen p53 (Homo sapiens) (P04637 whole entry, looked up): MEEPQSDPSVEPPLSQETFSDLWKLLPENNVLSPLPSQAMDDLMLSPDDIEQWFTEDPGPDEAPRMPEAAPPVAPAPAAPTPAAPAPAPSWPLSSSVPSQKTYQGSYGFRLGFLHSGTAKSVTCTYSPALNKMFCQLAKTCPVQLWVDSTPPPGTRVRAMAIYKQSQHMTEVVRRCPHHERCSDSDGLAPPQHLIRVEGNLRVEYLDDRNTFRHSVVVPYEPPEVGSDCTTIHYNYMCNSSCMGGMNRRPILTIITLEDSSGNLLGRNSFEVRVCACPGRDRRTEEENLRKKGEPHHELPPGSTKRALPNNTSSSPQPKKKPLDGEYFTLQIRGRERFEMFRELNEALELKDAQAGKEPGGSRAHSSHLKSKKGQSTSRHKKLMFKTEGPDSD
Outline: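 Using HepG2 hepatoma cells carrying cis-acting multiplexed reporters, mRNA induction is detected after a 24 h exposure. Gain- and loss-of-signal responses are fitted relative to DMSO-treated cells.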

[18] = target: Retinoic acid receptor alpha (Homo sapiens) (UniProt P10276); experiment: ATG_RARa_TRANS: Attagene TRANS-FACTORIAL HepG2 Assay for human Retinoic Acid Receptor alpha (RARa) (AID 2283005; active = hit-call score of the fitted dose curve at least 0.9, where 1 is the maximum)
Chain of Retinoic acid receptor alpha (Homo sapiens) (P10276 whole entry, looked up, the tested form may be a part): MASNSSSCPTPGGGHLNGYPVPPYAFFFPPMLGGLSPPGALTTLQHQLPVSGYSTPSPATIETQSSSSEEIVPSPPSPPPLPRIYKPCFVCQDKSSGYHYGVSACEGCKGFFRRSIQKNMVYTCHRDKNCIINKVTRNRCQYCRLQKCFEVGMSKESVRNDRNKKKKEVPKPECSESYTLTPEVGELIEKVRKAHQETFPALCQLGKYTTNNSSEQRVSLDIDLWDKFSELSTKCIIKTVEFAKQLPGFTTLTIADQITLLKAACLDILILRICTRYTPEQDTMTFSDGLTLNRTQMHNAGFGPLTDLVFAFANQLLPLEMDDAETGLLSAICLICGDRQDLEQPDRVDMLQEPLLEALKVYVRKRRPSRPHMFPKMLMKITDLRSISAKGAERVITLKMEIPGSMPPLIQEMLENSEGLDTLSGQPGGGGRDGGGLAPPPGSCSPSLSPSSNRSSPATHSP
Outline: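 Reporter transcripts, measured by RT-PCR with fluorescent labeling and capillary electrophoresis after 24 h dosing, reflect activity of an exogenous human RARa–GAL4 fusion in transiently transfected HepG2. Fitted for increase relative to DMSO.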

[19] = target: Peroxisome proliferator-activated receptor gamma (Homo sapiens) (UniProt P37231); experiment: ATG_PPARg_TRANS: Attagene TRANS-FACTORIAL HepG2 Assay for human Peroxisome Proliferator-activated Receptor-gamma (PPARg) (AID 2283007; active = hit-call score of the fitted dose curve at least 0.9, where 1 is the maximum)
Chain of Peroxisome proliferator-activated receptor gamma (Homo sapiens) (P37231 whole entry, looked up, the tested form may be a part): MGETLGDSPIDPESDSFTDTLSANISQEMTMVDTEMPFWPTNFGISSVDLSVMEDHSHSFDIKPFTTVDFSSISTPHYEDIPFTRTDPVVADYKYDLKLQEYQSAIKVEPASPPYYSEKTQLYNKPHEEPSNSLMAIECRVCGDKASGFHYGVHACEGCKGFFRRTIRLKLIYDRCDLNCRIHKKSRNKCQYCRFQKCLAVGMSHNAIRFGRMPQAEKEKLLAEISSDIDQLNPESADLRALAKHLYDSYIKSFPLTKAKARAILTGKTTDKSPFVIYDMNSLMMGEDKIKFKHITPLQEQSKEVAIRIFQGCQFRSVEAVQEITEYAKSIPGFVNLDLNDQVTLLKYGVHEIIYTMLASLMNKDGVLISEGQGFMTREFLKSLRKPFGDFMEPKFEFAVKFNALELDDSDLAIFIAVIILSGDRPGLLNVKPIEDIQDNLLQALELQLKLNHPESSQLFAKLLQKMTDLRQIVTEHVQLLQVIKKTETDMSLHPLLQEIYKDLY
Outline: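 HepG2 cells transiently transfected with multiplexed GAL4-UAS reporter units and exogenous chimeric NR-Gal4 proteins; reporter mRNA quantified after 24 h compound exposure by RT-PCR, fluorescent labelling, HpaI digestion and capillary electrophoresis; gain-of-signal fitted versus DMSO baseline.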

Measured: AC50

CC(C)[C@@H]1CC[C@@H](C)C[C@H]1O
inactive: [1] | [2] | [3] | [4] | [5] | [6] | [7] | [8] | [9]

COC1=CC(=O)C[C@@H](C)[C@]12Oc1c(Cl)c(OC)cc(OC)c1C2=O
active: [15] 28.3 µM
not listed: [5] | [7] | [9] | [17] | [18] | [19]
inactive: all other assays above

c1cnc2c(c1)ccc1cccnc12
active: [4] 155 µM | [17] 6.68 µM and 6 µM | [5] 28.6 µM | [8] 26.4 µM
inactive: [1] | [2] | [4] | [5] | [6] | [7] | [18] | [8] | [16] | [9]

CC(=O)Nc1ccc(O)cc1
inactive: [2] | [4] | [10] | [11] | [12] | [13] | [6] | [14] | [18] | [15]

CC=O
inactive: [1] | [2] | [3] | [4] | [17] | [7]

CCCCCCC(C)(C)C(=O)O
inactive: [1] | [2] | [4] | [17] | [6] | [18] | [8] | [16]
active: [5] 18 µM | [19] 46.3 µM

CCCCC=O
not listed: [6] | [7] | [16] | [17] | [18] | [19]
inactive: all other assays above
